Results: PubChem BioAssay (NCI)
This is part of a sample that, as a whole, favours compounds with a hit. Of some 83,000 tested, about 20% had one in any assay.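 Activity criterion: percent growth below 10, measured after cells in 96-well plates were exposed to a single compound concentration for 48 hours.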 A number with no mark means an inactive call. Activity calls are given as the source filed them.

Tests used:
Test in all cases: NCI-60 one-dose screen, 48 h (100 = growth as untreated, 0 = no growth, -100 = all killed)
Details in all cases: 10 µM unless noted
NCI-H23 lung = test system: NCI-H23 lung
NCI-H226 lung = test system: NCI-H226 lung
NCI-H322M lung = test system: NCI-H322M lung
HOP-62 NSCLC = test system: HOP-62 NSCLC
NCI-H460 lung = test system: NCI-H460 lung
HOP-92 NSCLC = test system: HOP-92 NSCLC
786-0 renal = test system: 786-0 renal
COLO 205 colon = test system: COLO 205 colon
DU-145 prostate = test system: DU-145 prostate
K-562 leukemia = test system: K-562 leukemia
MALME-3M melanoma = test system: MALME-3M melanoma
MDA-MB-231 breast = test system: MDA-MB-231 breast
RXF 393 renal = test system: RXF 393 renal
SF-268 CNS = test system: SF-268 CNS
SF-295 CNS = test system: SF-295 CNS
SF-539 CNS = test system: SF-539 CNS
M14 melanoma = test system: M14 melanoma
NCI-H522 lung = test system: NCI-H522 lung
A549/ATCC NSCLC = test system: A549/ATCC NSCLC
UACC-257 melanoma = test system: UACC-257 melanoma

For CCS(=O)(=O)Nc1cccc(Nc2c3cccc(C)c3nc3c(C)cccc23)c1OC, the growth (NCI-H23 lung) was 11.1%, the growth (NCI-H226 lung) was -6.89% (active) and the growth (NCI-H322M lung) was 49.1%. The growth (HOP-62 NSCLC) was 8.84% (active), the growth (NCI-H460 lung) was 3.23% (active) and the growth (HOP-92 NSCLC) was -11.8% (active). The growth (786-0 renal) was -42.1% (active), the growth (COLO 205 colon) was 27.1% and the growth (DU-145 prostate) was 2.74% (active). For the same compound, the growth (K-562 leukemia) was 8.19% (active), the growth (MALME-3M melanoma) was 21.5% and the growth (MDA-MB-231 breast) was 59.9%. The growth (RXF 393 renal) was 34.6%, the growth (SF-268 CNS) was 20.4% and the growth (SF-295 CNS) was -7.84% (active). For the same compound, the growth (SF-539 CNS) was -41.3% (active) and the growth (M14 melanoma) was 17.2%.

With O=C(Nc1cccc(-n2ccc3c(NC(=O)c4ccccc4)nccc32)c1)c1ccc(Cl)c(Cl)c1 the growth (NCI-H23 lung) was -31.3% (active), the growth (NCI-H226 lung) was 31.1% and the growth (NCI-H322M lung) was -61.6% (active). For the same compound, the growth (HOP-62 NSCLC) was -82.2% (active), the growth (NCI-H460 lung) was -67.8% (active) and the growth (HOP-92 NSCLC) was -31.9% (active). For the same compound, the growth (786-0 renal) was -93% (active), the growth (COLO 205 colon) was -27.7% (active) and the growth (DU-145 prostate) was -73.3% (active). For the same compound, the growth (MALME-3M melanoma) was -56% (active), the growth (MDA-MB-231 breast) was -53.9% (active) and the growth (RXF 393 renal) was -92.7% (active). The growth (SF-268 CNS) was -55% (active), the growth (SF-295 CNS) was -69.8% (active) and the growth (SF-539 CNS) was -71.2% (active). For the same compound, the growth (M14 melanoma) was -83.4% (active).

For CC(C)(C)c1cc(C[P+](c2ccccc2)(c2ccccc2)c2ccccc2)cc(C(C)(C)C)c1O, the growth (NCI-H23 lung) was -6.21% (active), the growth (NCI-H226 lung) was 32.3% and the growth (NCI-H322M lung) was -9.5% (active). The growth (HOP-62 NSCLC) was 8.73% (active), the growth (NCI-H460 lung) was 3.54% (active) and the growth (HOP-92 NSCLC) was -32.6% (active). The growth (786-0 renal) was 8.5% (active), the growth (COLO 205 colon) was -92.6% (active) and the growth (DU-145 prostate) was 20.5%. The growth (K-562 leukemia) was 3.48% (active), the growth (MALME-3M melanoma) was -18.1% (active) and the growth (MDA-MB-231 breast) was 27.9%. For the same compound, the growth (RXF 393 renal) was 11.7%, the growth (SF-268 CNS) was 19.4% and the growth (SF-295 CNS) was -3.88% (active). For the same compound, the growth (SF-539 CNS) was 3.24% (active) and the growth (M14 melanoma) was 11.7%.

CCOC(=O)c1cc(N)nc2ccccc12 was tested, and the growth (NCI-H23 lung) was 99.2%, the growth (NCI-H226 lung) was 102% and the growth (NCI-H322M lung) was 156%. The growth (HOP-62 NSCLC) was 94.7%, the growth (NCI-H460 lung) was 96.3% and the growth (NCI-H522 lung) was 101%. For the same compound, the growth (A549/ATCC NSCLC) was 122%, the growth (786-0 renal) was 102% and the growth (COLO 205 colon) was 112%. It also gave a growth (DU-145 prostate) of 104%, a growth (K-562 leukemia) of 91.1% and a growth (MALME-3M melanoma) of 139%. The growth (MDA-MB-231 breast) was 107%, the growth (RXF 393 renal) was 109% and the growth (SF-268 CNS) was 91.1%. It also gave a growth (SF-295 CNS) of 100%, a growth (SF-539 CNS) of 97.8% and a growth (UACC-257 melanoma) of 115%.
